Screening data: PubChem, several laboratories
Shown are actives, neighbours in structure and some others; about 2% of the full set was active somewhere.
Mcl1-Noxa inh = Mcl-1/Noxa interaction inhibition | TR-FRET Mcl-1/Noxa peptide binding, 2 h | inhibition, % at 21.7 µM | 220,000 compounds, 1.5% hits;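 active = compounds that cut the protein-peptide binding signal by more than 50% relative to plate controls in a single-dose test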;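 note: His-tagged Mcl-1 with rhodamine Noxa BH3 peptide and terbium anti-His antibody; 0% = Mcl-1 plus Noxa peptide wells and 100% = peptide-only wells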
Target sequence (Q07820 whole entry, looked up): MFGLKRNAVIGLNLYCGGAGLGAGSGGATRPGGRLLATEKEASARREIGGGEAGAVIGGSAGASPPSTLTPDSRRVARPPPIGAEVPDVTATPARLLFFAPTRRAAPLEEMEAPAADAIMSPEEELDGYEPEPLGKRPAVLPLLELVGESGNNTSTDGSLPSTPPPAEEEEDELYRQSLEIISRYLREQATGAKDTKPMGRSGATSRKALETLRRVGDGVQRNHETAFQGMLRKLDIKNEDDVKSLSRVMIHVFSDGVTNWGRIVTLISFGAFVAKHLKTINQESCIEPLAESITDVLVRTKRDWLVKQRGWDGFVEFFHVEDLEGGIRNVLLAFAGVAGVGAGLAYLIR
Bim-Mcl-1 = human Bim-Mcl-1 interaction inhibition; Q07820; Bead-based flow cytometry, Bim peptide-Mcl-1 binding; inhibition, % at 10 µM; 190,000 compounds, 0.1% hits; in the data active = inhibition above about 40%;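 note: 0% = no compound tracer wells and 100% = peptide blocker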
Mcl1-Bid inh = Mcl-1/Bid interaction inhibition; Q07820; TR-FRET Mcl-1/Bid-Dy647 peptide binding, 1536-well; inhibition, % at 21.7 µM; 220,000 compounds, 0.97% hits; AID 1021;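 active = compounds that cut the binding signal by more than half at the single screening dose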;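 note: His-tagged Mcl-1 with europium anti-His antibody binding Bid BH3 peptide; 0% = Mcl-1 plus peptide wells and 100% = peptide-only wells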
MCL1-BIM inh = inhibitors of human MCL1 binding to BIM-BH3 peptide | Q07820 | GST-MCL1 / FITC-Bim-BH3 fluorescence polarization | inhibition, % at 10.9 µM | 320,000 compounds, 0.68% hits;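 active = inhibition above the mean inhibition of all tested compounds plus 3 SD, set per campaign, cut at about 40% in these data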;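 note: 0% = DMSO wells and 100% = unlabeled Bim-BH3 peptide control; higher means more loss of mP so more displacement of Bim peptide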
Bcl-xL conf = Bcl-xL (human) inhibition, MCL1 counter-screen confirmation | 1,700 compounds, 54% hits | shares compounds with MCL1-BIM inh | GST-Bcl-xL / FITC-Bim BH3 peptide FP binding | inhibition, % at 10.9 µM | AID 2166;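 active = inhibition above a cutoff equal to the mean inhibition of all tested compounds plus 3 SD, cut at about 30% in these data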;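 note: 0% = DMSO wells and 100% = unlabeled Bim BH3 control peptide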
Target sequence (Q07817 whole entry, looked up): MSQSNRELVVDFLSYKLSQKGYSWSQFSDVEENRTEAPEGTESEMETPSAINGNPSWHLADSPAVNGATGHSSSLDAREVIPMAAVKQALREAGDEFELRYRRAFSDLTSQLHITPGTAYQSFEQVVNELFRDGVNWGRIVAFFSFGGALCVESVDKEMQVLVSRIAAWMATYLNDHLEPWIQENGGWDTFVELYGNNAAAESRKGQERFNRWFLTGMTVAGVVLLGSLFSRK
MCL1 inh confirm = MCL1-BIM-BH3 interaction inhibition, confirmation | inhibition, % at 10.9 µM | AID 2168 | shares compounds with MCL1-BIM inh | 1,700 compounds, 61% hits | GST-MCL1 / FITC-Bim-BH3 fluorescence polarization;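 active = inhibition above the average of all tested compounds plus 3 SD, cut at about 40% in these data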;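 note: 0% = DMSO wells and 100% = unlabeled Bim-BH3 control peptide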
* hit, by the source's call.

What do the screens show for `CN(CC(=O)Nc1ccc(F)cc1)CC(=O)N1CCCC1`?
MCL1-BIM inh: -4

How did CN(CC(=O)Nc1ccccc1C(F)(F)F)C(=O)CN1C(=O)C2CCCCC2C1=O (stereo unspecified) do in these assays?
MCL1-BIM inh: -4

What do the screens show for `COC(=O)c1ccc(S(=O)(=O)NC(C)(C)C)n1C`?
Mcl1-Noxa inh: 8; Mcl1-Bid inh: -11; MCL1-BIM inh: -4

What do the screens show for `Cc1c(Cl)cnc(NC(=O)COC(=O)c2ccc([N+](=O)[O-])s2)c1Cl`?
Mcl1-Noxa inh: 94*; Bim-Mcl-1: -4; Mcl1-Bid inh: 7; MCL1-BIM inh: 61*; Bcl-xL conf: 34*; MCL1 inh confirm: 48*

What do the screens show for `Cc1onc(-c2ccccc2Cl)c1C(=O)NC(=S)Nc1ccc(C(C)(C)C)cc1`?
Mcl1-Noxa inh: 28; Mcl1-Bid inh: -31; MCL1-BIM inh: 14

How did Cc1ccc(-c2nnc3n2CCCCC3)cc1 do in these assays?
Mcl1-Noxa inh: -6; Bim-Mcl-1: -3; Mcl1-Bid inh: -1; MCL1-BIM inh: 2

Results for c1ccc(-c2ccc3ccccc3n2)cc1 ?
MCL1-BIM inh: -1

What do the screens show for `CCc1ccc(N2CC(C(=O)OCc3nc4ccsc4c(=O)[nH]3)CC2=O)cc1` (stereo unspecified)?
MCL1-BIM inh: 41*; Bcl-xL conf: 33*; MCL1 inh confirm: 49*

What do the screens show for `O=C(O)c1ccc(N2CCCS2(=O)=O)cc1`?
MCL1-BIM inh: 3

What do the screens show for `COc1nc2c(c(-c3cc(Br)cs3)c1C#N)Cc1ccccc1-2`?
Mcl1-Noxa inh: -22; Mcl1-Bid inh: 2; MCL1-BIM inh: 7

What do the screens show for `CCC1(c2ccccc2)NC(=O)N(CC(=O)Nc2ccc(OC)nc2)C1=O` (stereo unspecified)?
MCL1-BIM inh: active; Bcl-xL conf: 168*; MCL1 inh confirm: active

How did CN1Cc2c(N)cccc2C(c2ccccc2)C1 (stereo unspecified) do in these assays?
Mcl1-Noxa inh: 8; Bim-Mcl-1: -3; Mcl1-Bid inh: 0; MCL1-BIM inh: 92*; Bcl-xL conf: 26; MCL1 inh confirm: 25

Results for CC1CCCCC1NC(=O)CN(C)S(=O)(=O)c1ccc2c(c1)CCC(=O)N2 (stereo unspecified) ?
MCL1-BIM inh: 0

What do the screens show for `Cc1ccc(S(=O)(=O)CC(=O)N2CCOCC2)cc1`?
Mcl1-Noxa inh: 3; Bim-Mcl-1: -2; Mcl1-Bid inh: -25; MCL1-BIM inh: 1

Results for CS(=O)(=O)Nc1ccc(-c2cn3c(n2)SCC3)cc1 ?
MCL1-BIM inh: -6

Results for c1cc(-c2nnc3n2CCCCC3)ccn1 ?
Mcl1-Noxa inh: 9; Bim-Mcl-1: -1; Mcl1-Bid inh: -11; MCL1-BIM inh: 84*; Bcl-xL conf: 10; MCL1 inh confirm: 10

How did O=C1CCNc2ccc(-c3ccccc3)cc21 do in these assays?
Mcl1-Noxa inh: -30; Bim-Mcl-1: -4; Mcl1-Bid inh: -6; MCL1-BIM inh: 6

Results for COc1ccc(-n2nc(C(=O)NCC(=O)NCCCN3CCOCC3)c3ccccc3c2=O)cc1 ?
MCL1-BIM inh: -3

How did N#Cc1c(-c2ccco2)cc(-c2ccccn2)nc1N do in these assays?
Mcl1-Noxa inh: 66*; Bim-Mcl-1: 3; Mcl1-Bid inh: -19; MCL1-BIM inh: 43*; Bcl-xL conf: 14; MCL1 inh confirm: 15

How did CCOc1cc(C2C3=C(CCCC3=O)N(C)C3=C2C(=O)CCC3)cc(Cl)c1O do in these assays?
Mcl1-Noxa inh: 8; Bim-Mcl-1: 0; Mcl1-Bid inh: -22; MCL1-BIM inh: 50*; Bcl-xL conf: 26; MCL1 inh confirm: 24

Results for CN(C)/C=C1\C=C2C(=O)c3ccccc3N2C1=O ?
Mcl1-Noxa inh: -199; Mcl1-Bid inh: -48; MCL1-BIM inh: 116*; Bcl-xL conf: 115*; MCL1 inh confirm: 121*

How did CCOC(=O)C(C#N)=C1CCN(Cc2ccccc2)CC1 do in these assays?
MCL1-BIM inh: 60*; Bcl-xL conf: 36*; MCL1 inh confirm: 36

What do the screens show for `Cn1cc(/C=N/NC(=O)c2cc3cc(Br)ccc3o2)c2ccccc21`?
Mcl1-Noxa inh: 13; Mcl1-Bid inh: -26; MCL1-BIM inh: -12

What do the screens show for `O=C(O)c1cccc2c1C(=O)c1ccccc1C2=O`?
Mcl1-Noxa inh: 8; Bim-Mcl-1: 0; Mcl1-Bid inh: -6; MCL1-BIM inh: -2

Results for Cc1cccc(C)c1NC(=O)CN(C)C(=O)CN1C(=O)NC(C)(C)C1=O ?
MCL1-BIM inh: -26

How did O=C(O)CCCN1C(=O)/C(=C/C=C/c2ccco2)SC1=S do in these assays?
Mcl1-Noxa inh: 94*; Mcl1-Bid inh: 34; MCL1-BIM inh: 80*; Bcl-xL conf: 25; MCL1 inh confirm: 31

How did O=C(O)c1cc(-c2ccco2)nn1-c1cccc(Cl)c1 do in these assays?
Mcl1-Noxa inh: 69*; Bim-Mcl-1: -4; Mcl1-Bid inh: 1; MCL1-BIM inh: 82*; Bcl-xL conf: 18; MCL1 inh confirm: 38

What do the screens show for `CC1CCCN(c2nc3ccccc3nc2C(C#N)S(=O)(=O)c2ccccc2)C1` (stereo unspecified)?
Mcl1-Noxa inh: -9; Bim-Mcl-1: -5; Mcl1-Bid inh: -11; MCL1-BIM inh: 69*; Bcl-xL conf: -5; MCL1 inh confirm: -21

Results for COc1ccc(C(=O)N2CCC(n3nccc3NC(=O)C3CC3)CC2)cc1F ?
MCL1-BIM inh: 0

How did COc1ccc(-n2c(=O)cc(N3CCCCCC3)[nH]c2=O)cc1 do in these assays?
Mcl1-Noxa inh: 5; Bim-Mcl-1: -1; Mcl1-Bid inh: -21; MCL1-BIM inh: 3

How did Cc1ccc(C)c(-n2c3nc(=O)[nH]c(=O)c-3cc3cc([N+](=O)[O-])ccc32)c1 do in these assays?
Mcl1-Noxa inh: 32; Bim-Mcl-1: 0; Mcl1-Bid inh: -15; MCL1-BIM inh: 87*; Bcl-xL conf: 51*; MCL1 inh confirm: 74*

What do the screens show for `CCCC[n+]1ccc(-c2nc3ccc([N+](=O)[O-])cc3[nH]2)cc1`?
Mcl1-Noxa inh: 14; Bim-Mcl-1: -3; Mcl1-Bid inh: -4; MCL1-BIM inh: -1

How did O=C(COC(=O)/C=C/c1ccc(Br)o1)Nc1ccc2[nH]c(=O)[nH]c2c1 do in these assays?
MCL1-BIM inh: 68*; Bcl-xL conf: 8; MCL1 inh confirm: 63*

Results for COc1cc([C@@H]2[C@H]3CN(C)CC=C3C(C#N)=C(N)C2(C#N)C#N)cc2c1OCO2 ?
Mcl1-Noxa inh: 9; Bim-Mcl-1: -3; Mcl1-Bid inh: -13; MCL1-BIM inh: 52*; Bcl-xL conf: 21; MCL1 inh confirm: 24

Results for N#CCN(CC#N)C(=O)C1c2ccccc2Oc2ccccc21 ?
MCL1-BIM inh: active; Bcl-xL conf: 6; MCL1 inh confirm: 11
